Measured values: PubChem BioAssay (NCI)
The panel holds about 83,000 compounds, 20% with a hit somewhere; the sample as a whole holds those more often.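 Single-concentration screen, 48 h exposure, 96-well plates. Endpoint: percent growth. Below 10 = active.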 Active and inactive are the calls of the source.

How the values were obtained:
Assay in all cases: NCI-60 one-dose screen, 48 h (100 = growth as untreated, 0 = no growth, -100 = all killed)
Conditions in all cases: 10 µM unless noted
T-47D breast = test system: T-47D breast
BT-549 breast = test system: BT-549 breast
MDA-MB-435 melanoma = test system: MDA-MB-435 melanoma
SW-620 colon = test system: SW-620 colon
MCF7 breast = test system: MCF7 breast
HCT-116 colon = test system: HCT-116 colon
HCC-2998 colon = test system: HCC-2998 colon
KM12 colon = test system: KM12 colon

Measured: growth

CCCCNC1=C(OCC)C(=O)c2ccccc2C1=O
inactive: T-47D breast 89.6% | BT-549 breast 76.5% | MDA-MB-435 melanoma 96.8% | SW-620 colon 104% | MCF7 breast 76.3% | HCT-116 colon 80.3% | HCC-2998 colon 95.1% | KM12 colon 93.7%

CCCCn1sc(=O)n(Cc2ccc(CNC(=O)OCc3ccc4c(Br)cc(Br)c(O)c4n3)cc2)c1=O
inactive: T-47D breast 69.9% | SW-620 colon 24.5% | MCF7 breast 12% | HCC-2998 colon 24.8%
active: BT-549 breast -16.2% | MDA-MB-435 melanoma -35.4% | HCT-116 colon 7.95% | KM12 colon 2.42%

Cc1nc2ccccc2c(/C=C/c2ccc(C(F)(F)F)cc2)c1C(=O)/C=C/c1ccccc1
active: T-47D breast -18.6% | BT-549 breast -0.148% | MDA-MB-435 melanoma -39.2% | SW-620 colon -40.8% | MCF7 breast 4.74% | HCT-116 colon -74.9% | HCC-2998 colon -74.7% | KM12 colon 4.07%

COc1ccc(/C=C/C(=O)c2cc3c(N)c(C(=O)Nc4ccccc4C)sc3nc2C)cc1
active: MDA-MB-435 melanoma -39.6% | MCF7 breast 9.36%
inactive: T-47D breast 39.9% | BT-549 breast 29.7% | SW-620 colon 14.9% | HCT-116 colon 14.7% | HCC-2998 colon 15.4% | KM12 colon 10.6%

CS(=O)(=O)Nc1cncc(-c2ccc3ncnc(Nc4ccc(F)c(Cl)c4)c3c2)c1
inactive: BT-549 breast 32.4% | MDA-MB-435 melanoma 49% | SW-620 colon 43.1% | MCF7 breast 13.1% | HCT-116 colon 19.6% | HCC-2998 colon 66% | KM12 colon 59.4%
active: T-47D breast -9.57%

N=C(N)c1ccc(-c2ccc(-c3ccc(Cl)cc3)o2)o1
active: MDA-MB-435 melanoma -89.1% | SW-620 colon -69.7% | MCF7 breast -70.9% | HCT-116 colon -76.1% | HCC-2998 colon -81.1% | KM12 colon -84.9%
inactive: T-47D breast 26.5% | BT-549 breast 93.1%

CC(C)(CO)N(CCO)CCO
inactive: T-47D breast 112% | BT-549 breast 101% | MDA-MB-435 melanoma 108% | SW-620 colon 111% | MCF7 breast 100% | HCT-116 colon 106% | HCC-2998 colon 105% | KM12 colon 106%

COc1ccc(C2=Nc3c(N)ncnc3NC(c3cccc(Nc4ccnc5cc(C(F)(F)F)ccc45)c3)C2)cc1 (stereo not given)
inactive: T-47D breast 62% | BT-549 breast 80.7% | MDA-MB-435 melanoma 19.1% | SW-620 colon 62.3% | MCF7 breast 30.1% | HCT-116 colon 40% | HCC-2998 colon 72.1% | KM12 colon 47.1%

CN(C)c1ccc(/C=C2/C=C(c3ccccc3)OC2=O)cc1
inactive: T-47D breast 86.9% | BT-549 breast 98.6% | MDA-MB-435 melanoma 21.7% | SW-620 colon 95.2% | MCF7 breast 56.6% | HCT-116 colon 100% | HCC-2998 colon 95% | KM12 colon 63.5%

COc1cc(C(=O)/C=C/c2c(-c3cccs3)nc3ccccn23)cc(OC)c1OC
active: BT-549 breast -16.9% | SW-620 colon 4.78% | MCF7 breast 7.96% | HCT-116 colon -5.59% | KM12 colon -25.6%
inactive: T-47D breast 18.2% | MDA-MB-435 melanoma 11% | HCC-2998 colon 17.1%

N=c1c2c(=N)n3c(nc2nc2n1-c1ccccc1Sc1ccccc1-2)sc1cc(Cl)ccc13
inactive: BT-549 breast 42.2% | MDA-MB-435 melanoma 21.1% | SW-620 colon 32.4% | HCT-116 colon 10.7% | KM12 colon 19.9%
active: T-47D breast 6.16% | MCF7 breast -2.03% | HCC-2998 colon -18.6%

CCC/C(=N\NC(N)=O)C(OC)OC
inactive: T-47D breast 114% | BT-549 breast 110% | MDA-MB-435 melanoma 110% | SW-620 colon 110% | MCF7 breast 90.8% | HCT-116 colon 102% | HCC-2998 colon 99.3% | KM12 colon 97.7%

COc1ccc(C2=NN(C(=O)c3cc(OC)c(OC)c(OC)c3)C(c3ccc(N(C)C)cc3)C2)cc1 (stereo not given)
inactive: T-47D breast 56.8% | BT-549 breast 28.4% | SW-620 colon 28.3% | MCF7 breast 15% | HCT-116 colon 11.8% | KM12 colon 23.3%
active: MDA-MB-435 melanoma -30.4% | HCC-2998 colon 1.81%

Fc1ccc(CNc2c3ccccc3nc3ccccc23)cc1
active: MCF7 breast 7.09%
inactive: T-47D breast 31.1% | BT-549 breast 80.7% | MDA-MB-435 melanoma 34.8% | SW-620 colon 22.8% | HCT-116 colon 12.6% | HCC-2998 colon 18.3% | KM12 colon 28.3%

Cc1ccc2nc(Cl)c(Cn3nnnc3SCc3ccccc3)cc2c1
inactive: T-47D breast 84.6% | BT-549 breast 92.3% | MDA-MB-435 melanoma 103% | SW-620 colon 96.1% | MCF7 breast 87.9% | HCT-116 colon 89.5% | HCC-2998 colon 111% | KM12 colon 101%

COc1ccc(NC(=O)c2sc3nc(C)c(C(O)c4ccccc4)cc3c2N)cc1 (stereo not given)
inactive: T-47D breast 23.9% | BT-549 breast 65.8% | SW-620 colon 25.4% | MCF7 breast 19.1% | HCT-116 colon 21.4% | HCC-2998 colon 19.4% | KM12 colon 20.3%
active: MDA-MB-435 melanoma -27.8%

Cc1[nH]c(/C=C/C(=O)c2ccc(C(F)(F)F)c(F)c2)c(C)c1C(=O)NCC(C)C
inactive: T-47D breast 88.2% | BT-549 breast 111% | MDA-MB-435 melanoma 103% | SW-620 colon 102% | MCF7 breast 86% | HCT-116 colon 96.7% | HCC-2998 colon 98.9% | KM12 colon 101%

COc1ccc(NC(=O)c2ccc(C(=O)Nc3ccc(OC)cc3OC)cc2)c(OC)c1
inactive: T-47D breast 71.9% | BT-549 breast 43.6% | MDA-MB-435 melanoma 93.3% | SW-620 colon 97.9% | MCF7 breast 75.2% | HCT-116 colon 78.1% | HCC-2998 colon 72.2% | KM12 colon 103%

N=c1sc(Cc2cc(Cl)ccc2Cl)cn1CC(=O)c1ccccc1
active: MDA-MB-435 melanoma -41.5%
inactive: T-47D breast 38.3% | BT-549 breast 68.8% | SW-620 colon 21.2% | MCF7 breast 32.3% | HCT-116 colon 26.1% | HCC-2998 colon 31.6% | KM12 colon 16.1%

O=C(CSc1nc2ccc([N+](=O)[O-])cc2[nH]1)Nc1ccc(Br)cc1
active: T-47D breast 8.75%
inactive: BT-549 breast 50.4% | MDA-MB-435 melanoma 46.5% | SW-620 colon 74.5% | MCF7 breast 64.5% | HCT-116 colon 28.2% | HCC-2998 colon 79.6% | KM12 colon 56.2%

CS(=O)(=O)Nc1cc(-c2ccc3ncnc(Nc4ccc5c(cnn5Cc5cccnc5)c4)c3c2)cnc1Cl
active: T-47D breast 0.364%
inactive: BT-549 breast 17.1% | MDA-MB-435 melanoma 53.9% | SW-620 colon 66.8% | MCF7 breast 15.2% | HCT-116 colon 69.8% | HCC-2998 colon 65.7% | KM12 colon 82.9%

COc1ccc2[nH]cc(-c3nc(-c4cn(C)c5ccncc45)cs3)c2c1
inactive: T-47D breast 92.1% | BT-549 breast 85.1% | MDA-MB-435 melanoma 64.7%
active: SW-620 colon -56.9% | MCF7 breast -39.4% | HCT-116 colon -83.8% | HCC-2998 colon -38.9% | KM12 colon -31.8%

O=C(O)c1cccc(N/C=C/C(=O)c2cc3cc(Br)ccc3oc2=O)c1
inactive: T-47D breast 90.5% | BT-549 breast 86.1% | MDA-MB-435 melanoma 96.5% | SW-620 colon 98.1% | MCF7 breast 88.4% | HCT-116 colon 93.3% | HCC-2998 colon 105% | KM12 colon 95.8%

O=C1c2cc3c(cc2-c2c1c1ccc(Cl)cc1c(=O)n2C[C@H](O)CO)OCO3
active: T-47D breast -6.44% | BT-549 breast 1.39% | MDA-MB-435 melanoma -59.7% | SW-620 colon -4.07% | MCF7 breast -1.79% | HCT-116 colon -25.6% | HCC-2998 colon 4.32% | KM12 colon -14.4%

COc1ccc(/C=C/C(=O)c2cc3c(N)c(C(=O)Nc4ccc(OC)cc4)sc3nc2C)cc1
active: MDA-MB-435 melanoma -23%
inactive: T-47D breast 57.2% | BT-549 breast 24.6% | SW-620 colon 19.2% | MCF7 breast 14.3% | HCT-116 colon 16.6% | HCC-2998 colon 15.9% | KM12 colon 13.1%

COc1ccc(C/C(C)=C(\c2ccc(O)cc2)c2ccc(OCCN3CCCC3)cc2)cc1
inactive: T-47D breast 73.3% | BT-549 breast 110% | MDA-MB-435 melanoma 103% | SW-620 colon 104% | MCF7 breast 63.3% | HCT-116 colon 93.8% | HCC-2998 colon 104% | KM12 colon 106%

COc1cc(-c2nc3occn3c2-c2ccnc(NCCCNS(=O)(=O)c3ccccc3)n2)ccc1F
active: T-47D breast 8.36% | MDA-MB-435 melanoma 9.04%
inactive: BT-549 breast 29.7% | SW-620 colon 65.2% | MCF7 breast 20.5% | HCT-116 colon 34.3% | HCC-2998 colon 69.1% | KM12 colon 30%

CN1CCN(Cc2ccc(NC(=O)c3cncc(C#Cc4cnn5ccccc45)c3)cc2C(F)(F)F)CC1
active: MDA-MB-435 melanoma 6.02% | SW-620 colon -14.3% | MCF7 breast 0.711% | HCT-116 colon 4.92% | HCC-2998 colon -19.1% | KM12 colon 0.221%
inactive: T-47D breast 35.5% | BT-549 breast 41%

C[C@H]1[C@H](C)CC[C@]2(C(=O)O)CC[C@]3(C)C(=CC[C@@H]4[C@@]5(C)C[C@@H](Cc6cn([C@@H]7O[C@H](CO)[C@@H](O)[C@H](O)[C@H]7O)nn6)[C@H](O)C(C)(C)[C@@H]5CC[C@]43C)[C@H]12
inactive: T-47D breast 93.5% | BT-549 breast 102% | MDA-MB-435 melanoma 101% | SW-620 colon 97.6% | MCF7 breast 92.7% | HCT-116 colon 92% | HCC-2998 colon 107% | KM12 colon 108%

CCOC(=O)n1cc(-c2nonc2-c2cn(C)c3ccccc23)c2ccccc21
inactive: T-47D breast 40.6% | BT-549 breast 55.3% | SW-620 colon 18.8% | MCF7 breast 21.6% | HCT-116 colon 22.3% | HCC-2998 colon 60.9% | KM12 colon 29.1%
active: MDA-MB-435 melanoma -8%
